High-throughput results deposited in PubChem BioAssay by National Center for Advancing Translational Sciences (NCATS).
Shown are actives, neighbours in structure and some others; about 12% of the full set was active somewhere.
CHX counter: affects cycloheximide protein synthesis inhibition readout, counter-screen | max response, % | cell reporter, cycloheximide protein synthesis inhibition counterscreen | actives 12% (n = 300,000); in the data active = max response mostly above about 13%, no sharp cut-off; inactive = mostly below about 14%; also: read at 38.3 µM for the half of the compounds with a filed dose; 0% is about no effect
Shiga toxin inh: Shiga toxin inhibition. Vero cells, Shiga toxin protein synthesis inhibition reporter. inhibition, % at 38.7 µM. actives 9.2% (n = 290,000). AID 2315; in the data active = inhibition mostly above about 28%, no sharp cut-off; inactive = mostly below about 43%; also: 0% is about no effect
NS1 function inh: inhibitors of influenza NS1 protein function; Potency, µM (top dose mostly 46.1 µM), for inactives: at the top dose activity, positive = more growth; actives 0.4% (n = 270,000); AID 2326; also: potency is read from the fitted curve at half-maximal effect; actives are rising curves; nearly all actives have a fitted effect of over 50% in size
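S. cerevisiae expressing influenza A NS1, grown in glucose, washed, then diluted 1:100 into pH 6.0 -URA galactose medium with 23 nl compound. Growth recovery read as OD600; NS1-free strain serves as control.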
SARS PLP yeast: SARS-CoV PLP inhibition in yeast | S. cerevisiae expressing SARS-CoV PLpro, growth rescue | Potency, µM (series often up to 32.9 µM), without a hit: at the highest dose activity, positive = growth rescue, actives largely listed as activators | actives 0.19% (n = 330,000); also: potency is read from the fitted curve at half-maximal effect; 0% is about no effect; nearly all actives have a fitted effect of over 55% in size
* hit, by the source's call; ? = inconclusive; / = no result shown; + = active, no number. Unless noted, calls follow the shape of the full dose curve.

SMILES	CHX counter	Shiga toxin inh	NS1 function inh	SARS PLP yeast
O=C(CSc1nc(-c2ccc(F)cc2)cs1)N1CCOCC1	44.8*	76.9	-7.6%	0.2%
CCOc1ccccc1-n1nnnc1SCc1nc2ccccc2s1	48.2*	168.1*	-14.3%	-7.6%
O=C(NNC(=O)C1CC2CCC1C2)c1sc2ccccc2c1Cl (stereo unspecified)	54.0*	84.8*	-19.3%	-45.2%
CCCCCC[n+]1c(-c2ccc(Cl)cc2Cl)csc1Nc1ccccc1	-6.1	-2.7	-0.7%	-33.9%
Cc1ccc(C)c(C(=O)CCC(=O)N2CCN(c3ncccn3)CC2)c1	35.6*	37.8*	-3.3%	-1.0%
COc1cccc(NC(=O)Nc2ccccc2Br)c1	53.0*	73.7*	-2.3%	-1.5%
COc1ccc(C2Nc3ccccc3NC3=C2C(=O)CC(C)(C)C3)cc1 (stereo unspecified)	48.0*	84.4*	-6.6%	-8.0%
O=C(Nc1ccc2c(c1)OCCO2)c1ccccc1	42.4*	68.6*	-52.9%	-4.1%
Cc1ccnc(NC(=O)Nc2cccc(F)c2)n1	28.4*	79.2*	-4.6%	-1.9%
COc1cc(C(=O)COC(=O)c2cc([N+](=O)[O-])ccc2N2CCOCC2)ccc1OC(F)F	/	/	/	-2.2%
Cc1nnc(-c2ccc(Oc3ccc(Cl)cc3)c([N+](=O)[O-])c2)o1	-2.8	-8.6	0.4%	7.3%
Cc1cc2sc3nc(=O)n(-c4ccccc4)c(=O)n3c2cc1C	24.8*	31.9*	-1.5%	-3.1%
CCCC(C)c1nnc(NC(=O)C2CCCO2)s1 (stereo unspecified)	40.0*	35.2*	-66.7%	-1.6%
CC(=O)NS(=O)(=O)c1ccc(NC(=O)C2c3ccccc3Oc3ccccc32)cc1	-0.8	-13.7	2.5%	9.0%
O=C(COC(=O)c1ccc(OC(F)F)cc1)NCc1cccs1	/	/	/	-1.6%
O=c1cc(/N=C/c2coc3c(ccc4ccccc43)c2=O)[nH]c(=S)[nH]1	-2.4	5.8	21.3%	14.9%
COc1ccc(CC(=O)OC(C)C(=O)Nc2c(C)n(C)n(-c3ccccc3)c2=O)cc1OC (stereo unspecified)	/	/	/	-2.5%
Cc1ccc(CNC(=O)CN(C)S(=O)(=O)c2cccs2)cc1	27.5*	22.7	/	3.6%
CCCCCCCCCCCNC(=O)c1ccoc1C	2.1	3.3	-12.3%	-61.2%
CNc1nc(Cl)nc(Nc2ccccc2)n1	40.3*	45.2*	/	-0.6%
O=C(Nc1ccccc1)Nc1csc2ccccc12	50.8*	147.9*	-48.5%	-4.0%
O=C(NCCNc1ccc([N+](=O)[O-])cc1)c1ccccc1Br	-1.8	17.8	2.7%	-4.5%
O=C(NNC(=O)c1cccnc1)Nc1ccc(Cl)c(Cl)c1	-2.2	-4.0	16.6%	0.4%
COc1ccc(CNc2ncccc2[N+](=O)[O-])cc1	25.6*	52.0*	-4.2%	-0.7%
O=C(NC(c1ccccc1)c1cc(Cl)c2cccnc2c1O)c1cccnc1 (stereo unspecified)	-1.3	-2.4	8.9%	1.78µM*
SMILES	CHX counter	Shiga toxin inh	NS1 function inh	SARS PLP yeast
CC(=O)N1c2ccc(S(=O)(=O)N3CCCC3)cc2CC1C(=O)NCc1ccc(N(C)C)cc1 (stereo unspecified)	-5.5	8.9	-2.9%	2.7%
O=C(CCBr)Nc1cccc2cccnc12	4.4	4.1	/	/
Cc1cc(C)cc(N(CC(=O)O)S(=O)(=O)c2cccnc2)c1	/	/	-9.2%	/
COc1cc(NC(=O)c2c(OC)cccc2OC)ccc1NC(=O)c1cc2ccccc2o1	22.3*	/	7.3%	-8.1%
Cc1c(C)c2ccc(OCC(=O)Nc3ccccn3)cc2oc1=O	33.6*	62.0*	-6.4%	6.7%
COCCN1CCN(C(=O)c2cc(COc3ccc(F)cc3F)on2)CC1	1.5	9.8	5.3%	-2.1%
NC1=NC[C@@H](CC2CCCCC2)N1CCc1cc(C(F)(F)F)cc(C(F)(F)F)c1	/	/	/	-1.1%
COc1ccc(N2CCN(C(=O)c3c(-c4c(F)cccc4Cl)noc3C)CC2)cc1	-5.3	-10.0	-10.8%	-1.6%
CCCn1cnc2cc(NCc3cccc(OC)c3O)ccc21	37.3*	126.1*	-78.8%	9.4%
O=C(NC1CCCC1)c1cc(-c2ccccc2Cl)on1	43.5*	107.0*	-29.5%	-9.6%
O=C(CCc1ccccc1)NNC(=O)Nc1ccc(F)c(Cl)c1	1.6	-13.0	4.8%	-4.1%
O=C(CCCOc1ccc(Cl)cc1Cl)Nc1ccncc1	14.8*	24.6	-101.0%	-25.2%
CCOc1ncccc1C(=O)OCC(=O)N(CC(C)C)C1CCS(=O)(=O)C1 (stereo unspecified)	-5.4	-8.0	2.9%	-1.9%
Cc1cc(-c2c(C)[nH]n(-c3ccc(Cl)cc3)c2=O)n[nH]1	26.6*	29.5	-185.9%	?
COc1ccc(-c2cc(C(F)(F)F)nc(S(=O)(=O)CCCC(=O)Nc3cc(C)on3)n2)cc1OC	24.7*	-1.3	/	0.7%
O=C1CC(=O)N(c2ccccc2)C(=O)N1c1ccccc1	16.9*	17.8	12.2%	-1.7%
O=C(O)/C(=N/NC(=O)c1ccc(Cl)cc1)c1ccccc1	22.9*	13.1	-0.2%	-0.5%
O=C(CC12CC3CC(CC(Br)(C3)C1)C2)NCc1ccccc1	-5.9	-7.2	-1.5%	1.0%
CCOC(=O)/C(=C\C=C\c1ccccc1)NC(=O)c1ccccc1	5.8	8.5	-16.1%	8.5%
O=C(NN=C1CCCCCC1)NC1CCCCC1	29.7*	51.1*	5.8%	11.1%
O=C(N/N=C/c1c(O)n(Cc2ccccc2)c(=O)c2ccccc12)c1cccnc1	2.4	-6.4	/	?
FC(F)Sc1ccc(N=C2NN=C(c3ccc4c(c3)OCCO4)CS2)cc1	25.2*	47.3*	26.3%	-2.0%
Cc1cccc(OCc2nc(-c3nonc3N)no2)c1C	55.8*	52.7*	-5.8%	-8.9%
Cc1noc(C)c1NC(=O)Nc1cccc2c1O[C@H](CN(C)C(=O)NC(C)C)[C@@H](C)CN([C@H](C)CO)C2=O	/	/	/	-39.8%
CCOc1ccc(-c2noc(CCC(=O)NCCc3ccccc3)n2)cc1OC	4.8	-6.8	1.1%	-1.0%
SMILES	CHX counter	Shiga toxin inh	NS1 function inh	SARS PLP yeast
O=C(Nc1ccccc1Cl)c1cc[n+]([O-])cc1	-4.9	-7.7	5.7%	15.3%
COc1cccc(CNc2ccc3c(c2)ncn3C(C)C)c1OC	44.3*	161.8*	-35.3%	-4.2%
COC(=O)c1ccc(NS(=O)(=O)c2cc(-c3cc(C)no3)ccc2OC)cc1	10.3	-3.6	-12.2%	28.9%
Cc1ccc(C(=O)Nc2scc(-c3ccccc3)c2C(=O)O)o1	14.3*	35.2	5.2%	1.7%
COc1ccccc1NC(=O)Nc1nnc(-c2ccco2)s1	-0.3	17.5	9.9%	1.6%
CCc1ccc(NC(=O)c2cc(-c3ccc(OC)cc3)on2)cc1	64.2*	40.7*	-3.5%	0.8%
Cc1cc(/C=N/n2cnnc2)c(C)n1-c1ccc(OCc2ccc(F)cc2)cc1	19.6*	26.7	-103.5%	-32.0%
COc1cc(NC(=O)c2cc(C(C)C)on2)cc(OC)c1OC	-2.1	-3.5	-21.2%	-6.6%
S=c1[nH]c(-c2ccccc2)cn1/N=C/c1ccc(Br)cc1	19.7*	35.8	-0.8%	14.3%
CC(=O)c1sc(N/N=C\c2ccc(N(C)C)cc2)nc1C	31.0*	/	-1.9%	6.5%
c1ccc2[nH]c(CCCCc3nc4ccccc4[nH]3)nc2c1	3.8	12.3	5.9%	-4.1%
COc1ccc(-c2nc(CC(=O)O)cs2)cc1OC	-0.9	-12.2	-5.3%	-5.8%
COC(=O)Cn1nnc2c(cnn2-c2ccccc2)c1=O	25.3*	53.3	0.4%	0.5%
O=C(CN(C(=O)Cn1nnc(-c2cccs2)n1)c1cnc2ccccc2c1)NCC1CCCO1 (stereo unspecified)	1.0	24.1	-10.2%	18.5%
